Results as given in PubChem BioAssay AID1347426 (Functional Genomics Laboratory (NCATS/FGL), 2020).
Among all 31,000 sequences or so, about 1,400 (4.5%) were called active.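 How the source made its calls: active means median seed-adjusted z-score above 1 or below -1; inactive means the rest.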 Shown is part of a subset that was picked to be rich in actives.

Assay: Novel Modifiers of Survival Motor Neuron (SMN) Protein: Gene Identification via Genome-wide siRNA Screen;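 further: luminescence tracks full-length SMN protein made from the SMN2 reporter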
Conditions: HEK293T SMN2-luciferase reporter, siRNA knockdown, 72 h; actives lie on both sides
Procedure, shortened: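 Each of three siRNAs per gene is reverse-transfected (1 pmol) into reporter HEK293T cells whose luciferase output tracks SMN protein level. After 72 h culture, ONE-Glo luminescence is control-normalized, log10-transformed and MAD-standardized; Common Seed Analysis deprioritizes seed-driven hits.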

Sequence | median seed-adjusted z-score
GGAGUUACAUCAGACCUAUTT against MOGAT1 | 0.293 (inactive)
GUACCUCGUAAAUCACGAATT against NFAT5 | 0.106 (inactive)
GAGCGAGACAUAAAAUAUUTT against ZNF257 | 0.306 (inactive)
GCAUAUAUCAAGAAUUCAATT against CLIC4 | -0.498 (inactive)
GCGGGACAGAAGUUAGAUATT against HCCS | 0.00254 (inactive)
CUUUUUACGUGAGCGUAUATT against NAP1L1 | 0.263 (inactive)
GGAUGGACAUGUCAAAUCUTT against RBL1 | -0.0547 (inactive)
CAGUGGAUCAAAUAACGCATT against ADAMTS20 | 1.44 (active)
GCAAGGCUAUUAUAGAUCATT against CTNNA3 | 0.249 (inactive)
CCGUAAACUUCAUAACAUUTT against DYRK1A | -1.3 (active)
CUACCGAUGCUGAAAGACATT against PGM3 | -0.527 (inactive)
CUAUGACUGGAUUAGCGUATT against BEST2 | 0.415 (inactive)
GAGCAGUACAGAACAGGAATT against HAAO | 0.214 (inactive)
GUAAUGUUCUUAAACGAAUTT against PPP2R5C | 1.14 (active)
CUCUUGUACCAGUUCCUGATT against SLC25A35 | -0.762 (inactive)
GAGAUGCGCAAAUUCACUCTT against IP6K2 | -0.193 (inactive)
GGCCCUUGGCCUUACUAUGTT against ACSM2B | -0.0401 (inactive)
CGGGAAGAAUCAAAGUCGATT against KRT23 | -0.0696 (inactive)
UCUACAAGCUGGACCCUGATT against MYO1G | -0.907 (inactive)
GAAAUACAAGGAAUCUGAATT against TMTC4 | -1.16 (active)
GCUAAGAGCUUCGUGCUGATT against LGALS1 | 0.033 (inactive)
GUAUAUGACUGUACACUCATT against AGPAT4 | 0.149 (inactive)

Sequence | median seed-adjusted z-score
GUCUUUCAGGUGUACCCAUTT against GATA1 | 0.371 (inactive)
CGGGCAUUGCCACCAAAGATT against DUX5 | -0.295 (inactive)
CAAGCUCUGAUAUACCGAATT against HIVEP1 | 0.532 (inactive)
CAAUCGUCAUAAUGUCUAUTT against A2M | -1.96 (active)
CACUGAUUCUGAAGGCGAATT against RPS6KA1 | 0.194 (inactive)
CCUGGAUUACAUCUACUUATT against EPHB6 | -0.0275 (inactive)
GGAUUUGCCGAAUUAACAATT against RELB | 1.16 (active)
GUCCGAGUGUGGUUCUGUATT against POU5F1 | 0.0495 (inactive)
GAAGAGAACUUCUGCCGUATT against MST1 | -1.47 (active)
CCACAUAGGUCAGAAACGATT against CLDN17 | 0 (inactive)
GGACUUUUACACCACCUUUTT against NRXN2 | -0.485 (inactive)
AGCACUGCAUGUUCACCGATT against KLHL25 | -0.0146 (inactive)
GUGCCACCGGAGCUAGUAATT against KCNK4 | -0.446 (inactive)
CCACUGUCCUGUUUGAGAUTT against FKBP6 | -1.12 (active)
CGGGUAAACUAUGAGCUGATT against ADCY2 | 0.173 (inactive)
CAGUGAAGCUAUCAAGUUATT against PSMA8 | 0.407 (inactive)
GGAUCGUGGUCUUUCCAAATT against FNTA | 1.04 (active)
GGUCUAAACUUGAUCCAAATT against CCAR1 | -1.18 (active)
CCACGAUGAAGGAACGAGATT against PDE4A | -0.147 (inactive)
CGUGGACAGCUGCAGAAAATT against EDIL3 | 0 (inactive)
GUAUAAUCCUCAGAGCAAATT against CXXC1 | -0.841 (inactive)
GCAUGACCUCUGUAAGGGATT against ANK1 | -0.282 (inactive)

Sequence | median seed-adjusted z-score
GCAACUCCAGCCUAAUUAATT against ZNF792 | 0 (inactive)
GAGAUUUGAUGAGAAGAGATT against MMP3 | 0.0592 (inactive)
AAGAGUCAGUUUUCAGAUATT against CHID1 | 0.199 (inactive)
CGAGCCCAAGGAACAUGAATT against NKX2-3 | -0.2 (inactive)
GACUCAUAUGGACCAGUUATT against ZNF460 | -0.302 (inactive)
GGAAAAGGAACGGAAUAAATT against MLN | -0.422 (inactive)
GGAAGAAAAUAGUGCUGCATT against BARX1 | 1.63 (active)
GCCUUAUUGUUACAUGGUUTT against SLC19A2 | -0.679 (inactive)
ACUUGAAUCUUAGCAUUCATT against RAD9A | -0.0564 (inactive)
AGAGCGGUCUGACAGUGGATT against NUDT1 | -0.175 (inactive)
GGAUGAUUAUGCUAAUCUATT against GGPS1 | -0.372 (inactive)
GAUAUAUCCGAAACCAGUATT against PDGFD | 0.366 (inactive)
GGCAAAAUCUGGACACCAUTT against TFAP4 | -0.0515 (inactive)
CCUAUACUGUGGGCUAUAATT against STARD4 | 0.173 (inactive)
GGCCUUCGGCUAAAAGAGATT against KIF22 | 0.283 (inactive)
CCAUGGAUUUUAUGAGGAATT against ECHDC1 | 0.554 (inactive)
GCAGCAACCUUGUCAUCCATT against ZNF692 | 0.556 (inactive)
CAAAUCCAGUGGUGGGUAATT against S100A6 | -0.264 (inactive)
CAGGCUACAGUGAACAGAATT against GNL1 | 0.154 (inactive)
GACUGACACGGAAUAGUGUTT against ZNF286A | 0.0368 (inactive)
AGCAGAAGAAGUUCAAAUATT against P2RX1 | 0.908 (inactive)
CCACCUAUUUGCACAAGGATT against POMT2 | -0.614 (inactive)

Sequence | median seed-adjusted z-score
GAUACGAAAUGGUGUUAAATT against POLG2 | 0 (inactive)
CGACAUCAGCUGAUAAUCATT against NPY1R | 0.76 (inactive)
CAAAGUAUCGGGUCAUCUATT against DMRTA1 | -0.162 (inactive)
GAGUUCCUCUGGUCACUAUTT against TTC18 | -1.15 (active)
GUACCUUUUCCAAACCAAATT against SETD8 | -1.52 (active)
AGCCUGUAGCUUAAACUUATT against KCTD12 | 0.431 (inactive)
GCACCCACGUCAUCCCUAATT against GRIN1 | -0.137 (inactive)
GGGUGAAUGCUAUUGAGUUTT against MKRN1 | -0.496 (inactive)
CAUUGAACGCAGUCCCUUUTT against FLNC | 0.00217 (inactive)
GCAAGUACCUGAGAACGGATT against APOB | -0.0862 (inactive)
ACUGGACAGUGGUAUCAGATT against UBASH3A | -1.1 (active)
GAAUUGGAGUGAUUCGAAUTT against NETO2 | -0.136 (inactive)
GCAUCACCCAAGUAGUUAUTT against SFXN2 | 0.365 (inactive)
GAGUGAUCAGAGACCGAAATT against IARS | -0.198 (inactive)
CCAUGAUCCUGUGGAUAAATT against HNRNPA2B1 | 1.33 (active)
GGUCUGUUCUUCUUACAGATT against PRKCB1 | 0.0463 (inactive)
GCCUAGGAGCGAGGACUUATT against DNAJC30 | 0.329 (inactive)
CGACAAGCCCAAUGUUUAUTT against SSU72 | -1.64 (active)
CACCGUCUGAGAUAAUAGATT against LST-3TM12 | -0.109 (inactive)
GCUUGGAGGAUUUCAUGGATT against POFUT1 | 0 (inactive)
GGGAAGCACUGGUCGAAGATT against DTD1 | -1.58 (active)
CAAAGGCGAUAACAUCUAUTT against UBE2E1 | 0.888 (inactive)

Sequence | median seed-adjusted z-score
GAAGAUGACAUGUACCGUATT against XPA | 2.03 (active)
ACUGCAAUCUGUUGCCCAATT against CLIC5 | 0 (inactive)
UCAUCUUCUUUGACCCAGATT against HNF4A | -0.0274 (inactive)
GCAUACGCAGGAUCCUGGATT against KRT34 | 0.124 (inactive)
CAGACUACCCUGAUAGUUUTT against FLVCR1 | 0.197 (inactive)
GGACGACUGCAGCAAGUUUTT against ATP2A3 | -0.28 (inactive)
GAAGUUCGGUCGAACCACATT against CST5 | 0.466 (inactive)
CGAACACCGGUGAGGUAUATT against SNRPD3 | -2.69 (active)
CCAGGUGAAAUGUCAACUATT against HERC5 | -0.422 (inactive)
GGCUCAAUAUGGAGGAUUATT against NPR3 | -0.436 (inactive)
CCAGGCUAUUUGUACCGAUTT against CCR6 | 0.103 (inactive)
GCAGUAGACUGAGCAGCAATT against TMTC4 | -1.16 (active)
GGGAGGGCAUCAACAAGAATT against RGS19 | 0.295 (inactive)
CGAGUAUACAGUAUACAGATT against CHAF1B | 0.634 (inactive)
CCGUAAACAUAUGACUAAATT against ZBTB11 | -0.105 (inactive)
GCAUCGCAGUGCUAAACAUTT against DGKA | -1.36 (active)
GUAAAUCACCGGCUACAAATT against ITGA3 | 0 (inactive)
GAACCAUCUCAAUACUAUUTT against DACH2 | -0.00102 (inactive)
CAAUUGGAAUCGUCUUUUUTT against UBAC2 | 0.611 (inactive)
CCUGGAAAGUACUCUAGAATT against PGS1 | 1.36 (active)
